Reference: PubChem BioAssay AID1159580 (chemical genetic matrix, 2015)
The campaign covered roughly 5,500 compounds. About 2,000 (36%) were called active. Inconclusive results (about 18%) are left out. Cut-off read from the data, not from the text of the source: active = normalized growth mostly below about 0.91 (no sharp cut-off); inconclusive = no clear call, values can overlap the other calls; inactive = mostly above about 0.92. This is one part of the list.

Assay: chemical genetic growth profiling, strain panel (AID 1159580);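 note: tested at 20 µM; growth read once vehicle control cultures reached saturation at 30 °C; 1 = growth at the plate median or of vehicle wells; lower values mean less growth of the strain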
Conditions: growth OD

Measured: normalized growth

NC(=O)c1ncn([C@@H]2O[C@H](CO)[C@@H](O)[C@H]2O)c1O
inactive: S. cerevisiae deletion strains, locus YAL013W, strain DEP1, active compounds read low 1 | S. cerevisiae deletion strains, locus YBR021W, strain FUR4, active compounds read low 1.02 | S. cerevisiae deletion strains, locus YBR229C, strain ROT2, active compounds read low 1.01 | S. cerevisiae deletion strains, locus YCL029C, strain bik1, active compounds read low 1.01 | S. cerevisiae deletion strains, locus YDL035C, strain GPR1, active compounds read low 1.02 | S. cerevisiae deletion strains, locus YDL074C, strain BRE1, active compounds read low 0.978 | S. cerevisiae deletion strains, locus YDL101C, strain DUN1, active compounds read low 1 | S. cerevisiae deletion strains, locus YDL134C, strain PPH21, active compounds read low 1 | S. cerevisiae deletion strains, locus YDL185W, strain tfp1, active compounds read low 1.01 | S. cerevisiae deletion strains, locus YDL192W, strain arf1, active compounds read low 1.01 | S. cerevisiae deletion strains, locus YDR101C, strain arx1, active compounds read low 1.01 | S. cerevisiae deletion strains, locus YDR150W, strain NUM1, active compounds read low 0.997 | S. cerevisiae deletion strains, locus YDR162C, strain NBP2, active compounds read low 0.983 | S. cerevisiae deletion strains, locus YDR318W, strain mcm21, active compounds read low 1.03 | S. cerevisiae deletion strains, locus YDR388W, active compounds read low 1 | S. cerevisiae deletion strains, locus YDR502C, strain sam2, active compounds read low 0.999 | S. cerevisiae deletion strains, locus YEL061C, strain CIN8, active compounds read low 1 | S. cerevisiae deletion strains, locus YER110C, active compounds read low 1.01 | S. cerevisiae deletion strains, locus YER155C, strain BEM2, active compounds read low 1 | S. cerevisiae deletion strains, locus YER167W, strain BCK2, active compounds read low 1.03 | S. cerevisiae deletion strains, locus YGL078C, strain dbp3, active compounds read low 0.984 | S. cerevisiae deletion strains, locus YGL086W, strain mad1, active compounds read low 1.02 | S. cerevisiae deletion strains, locus YGL248W, strain PDE1, active compounds read low 1.01 | S. cerevisiae deletion strains, locus YGR078C, strain PAC10, active compounds read low 1 | S. cerevisiae deletion strains, locus YGR135W, strain pre9, active compounds read low 0.988 | S. cerevisiae deletion strains, locus YGR229C, strain SMI1, active compounds read low 0.981 | S. cerevisiae deletion strains, locus YGR252W, strain gcn5, active compounds read low 1.01 | S. cerevisiae deletion strains, locus YHR030C, strain SLT2, active compounds read low 1.01 | S. cerevisiae deletion strains, locus YHR079C, strain IRE1 (second series), active compounds read low 1.02 | S. cerevisiae deletion strains, locus YHR094C, strain hxt1, active compounds read low 1.01 | S. cerevisiae deletion strains, locus YHR129C, strain ARP1, active compounds read low 1.01 | S. cerevisiae deletion strains, locus YHR200W, strain rpn10, active compounds read low 1.01 | S. cerevisiae deletion strains, locus YIL066C, strain RNR3, active compounds read low 1.01 | S. cerevisiae deletion strains, locus YIL073C, strain SPO22, active compounds read low 1.07 | S. cerevisiae deletion strains, locus YIL125W, strain kgd1, active compounds read low 1 | S. cerevisiae deletion strains, locus YIR030C, strain dcg1, active compounds read low 1.02 | S. cerevisiae deletion strains, locus YJL095W, strain BCK1, active compounds read low 0.994 | S. cerevisiae deletion strains, locus YJL134W, strain LCB3, active compounds read low 1.01 | S. cerevisiae deletion strains, locus YJL168C, strain set2, active compounds read low 1.01 | S. cerevisiae deletion strains, locus YJL187C, strain SWE1 (second series), active compounds read low 0.998 | S. cerevisiae deletion strains, locus YJR043C, strain POL32, active compounds read low 1.04 | S. cerevisiae deletion strains, locus YJR075W, strain HOC1, active compounds read low 0.974 | S. cerevisiae deletion strains, locus YKL009W, strain mrt4, active compounds read low 0.996 | S. cerevisiae deletion strains, locus YKL068W, active compounds read low 0.995 | S. cerevisiae deletion strains, locus YKL085W, strain MDH1 (second series), active compounds read low 1 | S. cerevisiae deletion strains, locus YKL085W, strain MDH1, active compounds read low 1 | S. cerevisiae deletion strains, locus YKL190W, strain CNB1, active compounds read low 1.01 | S. cerevisiae deletion strains, locus YKR001C, strain vps1, active compounds read low 1.02 | S. cerevisiae deletion strains, locus YLR039C, strain RIC1, active compounds read low 1.04 | S. cerevisiae deletion strains, locus YLR058C, strain SHM2, active compounds read low 1.01 | S. cerevisiae deletion strains, locus YLR102C, strain apc9, active compounds read low 1.02 | S. cerevisiae deletion strains, locus YLR262C, strain YPT6, active compounds read low 0.988 | S. cerevisiae deletion strains, locus YLR268W, strain sec22, active compounds read low 0.988 | S. cerevisiae deletion strains, locus YLR330W, strain CHS5, active compounds read low 1 | S. cerevisiae deletion strains, locus YLR342W, strain FKS1 (second series), active compounds read low 1.07 | S. cerevisiae deletion strains, locus YLR371W, strain rom2, active compounds read low 1.02 | S. cerevisiae deletion strains, locus YLR418C, strain cdc73, active compounds read low 0.979 | S. cerevisiae deletion strains, locus YML016C, strain PPZ1, active compounds read low 1 | S. cerevisiae deletion strains, locus YML032C, strain rad52, active compounds read low 1.03 | S. cerevisiae deletion strains, locus YML124C, strain tub3, active compounds read low 1.01 | S. cerevisiae deletion strains, locus YMR078C, strain ctf18, active compounds read low 1.02 | S. cerevisiae deletion strains, locus YMR223W, strain ubp8, active compounds read low 1.03 | S. cerevisiae deletion strains, locus YMR263W, strain SAP30, active compounds read low 0.991 | S. cerevisiae deletion strains, locus YMR307W, strain GAS1, active compounds read low 1.05 | S. cerevisiae deletion strains, locus YNL067W, strain RPL9B, active compounds read low 0.988 | S. cerevisiae deletion strains, locus YNL128W, strain TEP1, active compounds read low 0.977 | S. cerevisiae deletion strains, locus YNL153C, strain GIM3, active compounds read low 0.995 | S. cerevisiae deletion strains, locus YNL233W, strain BNI4, active compounds read low 0.99 | S. cerevisiae deletion strains, locus YNL250W, strain rad50, active compounds read low 1.01 | S. cerevisiae deletion strains, locus YNL271C, strain bni1, active compounds read low 1.01 | S. cerevisiae deletion strains, locus YNL298W, strain CLA4, active compounds read low 1.02 | S. cerevisiae deletion strains, locus YNL307C, strain MCK1, active compounds read low 1.05 | S. cerevisiae deletion strains, locus YNL322C, strain KRE1, active compounds read low 1.01 | S. cerevisiae deletion strains, locus YNR052C, strain pop2, active compounds read low 1.02 | S. cerevisiae deletion strains, locus YOL006C, strain TOP1, active compounds read low 1.06 | S. cerevisiae deletion strains, locus YOL012C, strain htz1 0.852 | S. cerevisiae deletion strains, locus YOL147C, strain pex11, active compounds read low 0.999 | S. cerevisiae deletion strains, locus YOR061W, strain CKA2, active compounds read low 1 | S. cerevisiae deletion strains, locus YOR069W, strain VPS5, active compounds read low 1.01 | S. cerevisiae deletion strains, locus YOR136W, strain idh2, active compounds read low 1.02 | S. cerevisiae deletion strains, locus YOR144C, strain elg1, active compounds read low 1 | S. cerevisiae deletion strains, locus YOR184W, strain ser1, active compounds read low 1.06 | S. cerevisiae deletion strains, locus YOR316C, strain cot1, active compounds read low 1.01 | S. cerevisiae deletion strains, locus YPL055C, strain LGE1, active compounds read low 0.946 | S. cerevisiae deletion strains, locus YPL241C, strain CIN2, active compounds read low 1 | S. cerevisiae deletion strains, locus YPR119W, strain clb2, active compounds read low 1.01 | S. cerevisiae deletion strains, locus YPR141C, strain kar3, active compounds read low 1.01 | S. cerevisiae deletion strains, locus YPR163C, strain tif3, active compounds read low 1.01 | S. cerevisiae deletion strains, locus YPR167C, strain met16, active compounds read low 1.01 | S. cerevisiae deletion strains, strain wtn01, active compounds read low 0.997 | S. cerevisiae strains, strain wild type, active compounds read low 1.02
